Values joined by “and” are separate entries in the source; they are usually repeats but may differ in a detail not shown here. Equal values may be shown once. Inconclusive results are not listed. Active and inactive are the calls of the source. Unless noted, the call rests on the fitted dose curve; in most records, active means well fitted curve in the direction sought with a large enough effect; inconclusive means small, poorly fitted or top-dose-only effect, or another doubt; inactive means no such curve, though single readings can be large; an effect the other way counts as inactive or inconclusive.
Test system: not listed separately
Experiment: Cell Viability - Renal Proximal Tubule (AID 545); further: nearly all actives have a fitted effect of over 40% in size
Conditions: renal proximal tubule cells viability; at 91.7 µM (top of the series), primary cells of rat origin unless noted
Method in brief: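 Rat renal proximal tubule primary cells, 1000/well, exposed to compounds for 40 hr at 37 °C in complete medium; cellular ATP read by CellTiter-Glo luminescence. AC50 from concentration-response fitted with standard Hill equation.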
In the case of `ClC1=C(Cl)C2(Cl)C3C4C=CC(C4)C3C1(Cl)C2(Cl)Cl` (stereo not drawn), the activity change, negative = cytotoxicity is reported as 4.94% [at 91.7 µM] (inactive).
With `O=S1OCC2C(CO1)C1(Cl)C(Cl)=C(Cl)C2(Cl)C1(Cl)Cl` (stereo not drawn) the activity change, negative = cytotoxicity was -22.1% [at 91.7 µM] (inactive).
In the case of `c1ccc(N=Nc2ccccc2)cc1`, the activity change, negative = cytotoxicity is reported as -6.36% (inactive).
For `CCOCN(C(=O)CCl)c1c(C)cccc1CC`, the activity change, negative = cytotoxicity was -103% (active).
In the case of `CNC(=O)O/N=C/C(C)(C)SC`, the activity change, negative = cytotoxicity is reported as -3.02% [at 91.7 µM] (inactive).
In the case of `CCNc1nc(Cl)nc(NC(C)C)n1`, the activity change, negative = cytotoxicity is reported as -6.93% [at 91.7 µM] (inactive).
With `C=CCc1ccc(OC)cc1` the activity change, negative = cytotoxicity was -9.51% [at 91.7 µM] (inactive).
With `ClC1=C(Cl)C2(Cl)C3C(Cl)C=CC3C1(Cl)C2(Cl)Cl` (stereo not drawn) the activity change, negative = cytotoxicity was -2.85% (inactive).
In the case of `ClC1=C(Cl)C2(Cl)C3C4CC(C5OC45)C3C1(Cl)C2(Cl)Cl` (stereo not drawn), the activity change, negative = cytotoxicity is reported as -5.71% [at 91.7 µM] (inactive).
In the case of `ClC(Cl)=C(c1ccc(Cl)cc1)c1ccc(Cl)cc1`, the activity change, negative = cytotoxicity is reported as -4.32% [at 91.7 µM] (inactive) and -7.69% [at 91.7 µM] (inactive).
With `C/C=C/c1ccc2c(c1)OCO2` the activity change, negative = cytotoxicity was -9.95% [at 91.7 µM] (inactive).
With `C=CCc1ccc2c(c1)OCO2` the activity change, negative = cytotoxicity was 1.52% [at 91.7 µM] (inactive).
For `COP(=S)(OC)Oc1ccc([N+](=O)[O-])cc1`, the activity change, negative = cytotoxicity was -3.77% [at 91.7 µM] (inactive).

Test system: not listed separately
Experiment: Cell Viability - Mesenchymal (AID 546);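 further: cells exposed to compound for 40 hours before reading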
Conditions: mesenchymal cells viability, qHTS; series mostly up to 91.7 µM; activity change, negative = cytotoxicity: at the top concentration
Method in brief: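 Human kidney mesenchymal cells from normal renal glomeruli, 1000 cells/well, rested 5 hr at 37 °C, then treated 40 hr at 37 °C in complete medium. Cellular ATP read by CellTiter-Glo luminescence; AC50 from Hill-equation fits.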
With `O=C(O)COc1ccc(Cl)cc1Cl` the outcome was “inactive”.
In the case of `ClC1=C(Cl)C2(Cl)C3C4C=CC(C4)C3C1(Cl)C2(Cl)Cl` (stereo not drawn), the “activity change, negative = cytotoxicity” value is reported as -4.89% (inactive).
For `O=S1OCC2C(CO1)C1(Cl)C(Cl)=C(Cl)C2(Cl)C1(Cl)Cl` (stereo not drawn), the “activity change, negative = cytotoxicity” value was 11.1% (inactive).
For `c1ccc(N=Nc2ccccc2)cc1`, the “activity change, negative = cytotoxicity” value was 11.4% (inactive).
For `CCOCN(C(=O)CCl)c1c(C)cccc1CC`, the “activity change, negative = cytotoxicity” value was -3.22% (inactive).
In the case of `CNC(=O)O/N=C/C(C)(C)SC`, the “activity change, negative = cytotoxicity” value is reported as 1.78% (inactive).
With `CCNc1nc(Cl)nc(NC(C)C)n1` the “activity change, negative = cytotoxicity” value was -1.77% (inactive).
With `C=CCc1ccc(OC)cc1` the “activity change, negative = cytotoxicity” value was 0.762% (inactive).
With `ClC1=C(Cl)C2(Cl)C3C(Cl)C=CC3C1(Cl)C2(Cl)Cl` (stereo not drawn) the “activity change, negative = cytotoxicity” value was -3.1% (inactive).
With `ClC(Cl)=C(c1ccc(Cl)cc1)c1ccc(Cl)cc1` the outcome was “inactive”.
With `CCc1cccc(CC)c1N(COC)C(=O)CCl` the “activity change, negative = cytotoxicity” value was 3.13% (inactive).
For `C/C=C/c1ccc2c(c1)OCO2`, the “activity change, negative = cytotoxicity” value was 4.8% (inactive).
With `C=CCc1ccc2c(c1)OCO2` the “activity change, negative = cytotoxicity” value was 7.59% (inactive).
With `COP(=S)(OC)Oc1ccc([N+](=O)[O-])cc1` the “activity change, negative = cytotoxicity” value was 2.42% (inactive).

Molecular target: 3',5'-cyclic-AMP phosphodiesterase 4B (Homo sapiens) (UniProt Q07343)
Sequence (Q07343 whole entry, looked up): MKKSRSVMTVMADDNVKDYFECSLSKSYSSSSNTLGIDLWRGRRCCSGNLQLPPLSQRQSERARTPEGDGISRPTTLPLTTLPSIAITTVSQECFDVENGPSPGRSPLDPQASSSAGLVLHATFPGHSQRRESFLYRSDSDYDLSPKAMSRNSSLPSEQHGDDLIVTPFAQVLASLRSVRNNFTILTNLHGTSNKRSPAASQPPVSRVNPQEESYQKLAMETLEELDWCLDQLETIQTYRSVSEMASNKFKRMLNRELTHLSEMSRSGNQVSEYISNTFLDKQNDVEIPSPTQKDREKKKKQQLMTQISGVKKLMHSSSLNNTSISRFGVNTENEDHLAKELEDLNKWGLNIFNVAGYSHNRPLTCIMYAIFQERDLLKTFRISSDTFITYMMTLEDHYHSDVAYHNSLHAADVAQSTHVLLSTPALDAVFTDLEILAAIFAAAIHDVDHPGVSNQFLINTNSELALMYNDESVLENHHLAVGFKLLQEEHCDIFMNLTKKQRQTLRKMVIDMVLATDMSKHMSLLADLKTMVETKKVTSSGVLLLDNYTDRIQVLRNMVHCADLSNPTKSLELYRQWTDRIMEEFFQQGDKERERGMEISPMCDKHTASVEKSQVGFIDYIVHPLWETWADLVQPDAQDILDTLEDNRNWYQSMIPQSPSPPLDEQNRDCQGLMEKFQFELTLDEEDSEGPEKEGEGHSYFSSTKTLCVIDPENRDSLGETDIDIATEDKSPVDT
Experiment: qHTS Assay for Inhibitors of PDE-IV (AID 607; active means well fitted activation curve with a large enough effect in the main read-out, with a control signal flat, not every such curve was filed as active; further: % of control where 0% means no effect)
Conditions: HEK293 ACTOne CNG channel cells, membrane potential fluorescence; series mostly up to 22.9 µM; activation (PDE inhibition): at the top concentration
Method in brief: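 The readout is membrane depolarisation from a cAMP-sensing CNG channel, detected with a potential dye at ex 535/em 590. Cells were HEK293-derived (endogenous PDE-IV) at 1000 cells/well, titrated up to 22.9 uM final.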
With `O=C(O)CNCP(=O)(O)O` the “activation (PDE inhibition)” value was 3.85% (inactive).
In the case of `Cc1nc2cnc(N3CCNCC3)nc2n(C)c1=O`, the “activation (PDE inhibition)” value is reported as -5.61% (inactive).
For `C[N+]1([O-])[C@@H]2CC(OC(=O)[C@@H](CO)c3ccccc3)C[C@@H]1[C@H]1O[C@H]12` (stereo partly drawn), the Potency was “inactive”.
In the case of `CC(C)NC(=O)N1CCC2(CCNCC2)CC1`, the “activation (PDE inhibition)” value is reported as 7.55% (inactive).
For `CN1CC[C@@]2(CCCN(C(=O)c3ccco3)C2)C1`, the “activation (PDE inhibition)” value was -1.72% (inactive).
In the case of `c1cc(CN2CCC3(CCNCC3)CC2)ccn1`, the “activation (PDE inhibition)” value is reported as 9.68% (inactive).
With `CC(C)CN1CC2(CCN(C(=O)c3ccncc3)CC2)C1` the “activation (PDE inhibition)” value was 3.05% (inactive).
In the case of `CCNC[C@H](O)c1cccc(O)c1`, the “activation (PDE inhibition)” value is reported as -10.7% (inactive).
In the case of `N#Cc1ccc(CN2CC[C@@]3(CCCNC3)C2)cc1`, the “activation (PDE inhibition)” value is reported as 7.45% (inactive).
In the case of `N#Cc1ccc(CN2CCC3(CC2)CCN(C(=O)Oc2ccccc2)CC3)cc1`, the “activation (PDE inhibition)” value is reported as 1.96% (inactive).
In the case of `O=C(Oc1ccccc1)N1CCC2(CCCN(C(c3ccccc3)c3ccccc3)C2)CC1`, the “activation (PDE inhibition)” value is reported as 27.7% (inactive).
With `c1ccc(N2CCC3(CCNCC3)CC2)cc1` the “activation (PDE inhibition)” value was -4.99% (inactive).
In the case of `COc1ccc2c(c1O)-c1c(OC)c(OC)cc3c1[C@H](C2)N(C)CC3`, the “activation (PDE inhibition)” value is reported as 14% (inactive).

Test system: not listed separately
Experiment: Cellular Toxicity (caspase-3) HepG2 (AID 654);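 further: cells exposed to compound for 16 hours before reading; 0% = DMSO alone and 100% = caspase signal from 100 µM tamoxifen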
Conditions: HepG2 caspase-3 activation, luminescence, 0% = DMSO only, 100% = tamoxifen; series mostly up to 92.2 µM; caspase-3 activation: at the top concentration
Method in brief: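 Cells plated 5 hr at 37 °C, compound added, incubated 16 hr at 37 °C. Caspase-Glo 3/7 reagent followed, 20 min at room temperature, then luminescence read. Activation scored as signal increase; AC50 from Hill fit.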
In the case of `O=C(O)COc1ccc(Cl)cc1Cl`, the outcome is reported as “inactive”.
With `ClC1=C(Cl)C2(Cl)C3C4C=CC(C4)C3C1(Cl)C2(Cl)Cl` (stereo not drawn) the “caspase-3 activation” value was -0.391% (inactive).
For `O=S1OCC2C(CO1)C1(Cl)C(Cl)=C(Cl)C2(Cl)C1(Cl)Cl` (stereo not drawn), the “caspase-3 activation” value was -0.638% (inactive).
For `c1ccc(N=Nc2ccccc2)cc1`, the “caspase-3 activation” value was 2.3% (inactive).
With `CCOCN(C(=O)CCl)c1c(C)cccc1CC` the “caspase-3 activation” value was 0.343% (inactive).
With `CNC(=O)O/N=C/C(C)(C)SC` the “caspase-3 activation” value was -0.248% (inactive).
For `CCNc1nc(Cl)nc(NC(C)C)n1`, the “caspase-3 activation” value was 0.307% (inactive).
For `C=CCc1ccc(OC)cc1`, the “caspase-3 activation” value was -0.515% (inactive).
In the case of `ClC1=C(Cl)C2(Cl)C3C(Cl)C=CC3C1(Cl)C2(Cl)Cl` (stereo not drawn), the “caspase-3 activation” value is reported as 0.683% (inactive).
With `ClC1=C(Cl)C2(Cl)C3C4CC(C5OC45)C3C1(Cl)C2(Cl)Cl` (stereo not drawn) the “caspase-3 activation” value was -0.518% (inactive).
With `ClC(Cl)=C(c1ccc(Cl)cc1)c1ccc(Cl)cc1` the outcome was “inactive”.
With `CCc1cccc(CC)c1N(COC)C(=O)CCl` the “caspase-3 activation” value was -0.515% (inactive).
In the case of `C/C=C/c1ccc2c(c1)OCO2`, the “caspase-3 activation” value is reported as 0.111% (inactive).
For `C=CCc1ccc2c(c1)OCO2`, the “caspase-3 activation” value was 0.761% (inactive).
In the case of `COP(=S)(OC)Oc1ccc([N+](=O)[O-])cc1`, the “caspase-3 activation” value is reported as 0.211% (inactive).

Test system: not listed separately
Experiment: Cellular Toxicity (caspase-3) Jurkat (AID 655);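 further: cells exposed to compound for 16 h at 37 °C before reading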
Conditions: Jurkat caspase-3 activation, luminescence, DMSO = 0%, tamoxifen = 100%; at 92.2 µM (top of the series)
Method in brief: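 Jurkat cells (5000/well) in complete medium exposed 16 h at 37 C; caspase-3/7 activity read by Caspase-Glo luminescence after 20 min at room temperature. Normalized to DMSO and 100 uM tamoxifen; AC50 from Hill fits.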
In the case of `O=C(O)COc1ccc(Cl)cc1Cl`, the caspase-3 activation is reported as -0.262% (inactive) and -0.585% (inactive).
In the case of `ClC1=C(Cl)C2(Cl)C3C4C=CC(C4)C3C1(Cl)C2(Cl)Cl` (stereo not drawn), the caspase-3 activation is reported as 6.54% (inactive).
With `O=S1OCC2C(CO1)C1(Cl)C(Cl)=C(Cl)C2(Cl)C1(Cl)Cl` (stereo not drawn) the caspase-3 activation was 10.8% (inactive).
With `c1ccc(N=Nc2ccccc2)cc1` the caspase-3 activation was 92% (active).
For `CNC(=O)O/N=C/C(C)(C)SC`, the caspase-3 activation was -0.602% (inactive).
For `CCNc1nc(Cl)nc(NC(C)C)n1`, the caspase-3 activation was 0.071% (inactive).
For `C=CCc1ccc(OC)cc1`, the caspase-3 activation was 0.324% (inactive).
With `ClC1=C(Cl)C2(Cl)C3C(Cl)C=CC3C1(Cl)C2(Cl)Cl` (stereo not drawn) the caspase-3 activation was 5.51% (inactive).
For `ClC1=C(Cl)C2(Cl)C3C4CC(C5OC45)C3C1(Cl)C2(Cl)Cl` (stereo not drawn), the caspase-3 activation was 28.4% (inactive).
For `ClC(Cl)=C(c1ccc(Cl)cc1)c1ccc(Cl)cc1`, the caspase-3 activation was 0.557% (inactive) and 1.81% (inactive).
In the case of `C/C=C/c1ccc2c(c1)OCO2`, the caspase-3 activation is reported as 2.64% (inactive).
With `C=CCc1ccc2c(c1)OCO2` the caspase-3 activation was 1.31% (inactive).
For `COP(=S)(OC)Oc1ccc([N+](=O)[O-])cc1`, the caspase-3 activation was 4.38% (inactive).
